In all, about 39,000 compounds went through this assay and about 3,300 (8.5%) were called active. The sample holds actives, similar compounds and a random draw of the others, so the mix is not that of the screen.

The test system of this assay is HepG2. Kind of assay: cytotoxicity call (relative viability < 0.9). The settings on record: 10 µM.
Consider `C=CCOC(=O)[C@H]1[C@@H]2C(=O)O[C@@H](c3ccccc3)[C@@H](c3ccccc3)N2[C@@H](c2ccc(OCCOC(=O)[C@@H]3C[C@@H]4C(=O)N[C@@H](CC(C)C)C(=O)N4[C@@H]3c3cccc(OCCO)c3)cc2)[C@]12C(=O)Nc1ccc(I)cc12`, for which the cytotoxicity call is “inactive”. For the compound `COc1ccc(CN(C)C[C@H]2Oc3c(NC(=O)c4ccc(-c5nccs5)cc4)cccc3C(=O)N([C@H](C)CO)C[C@@H]2C)cc1`, the cytotoxicity call was “inactive”. For `C[C@H](CO)N1C[C@H](C)[C@@H](CN(C)Cc2ccc(C(F)(F)F)cc2)Oc2ccc(NC(=O)Cc3cn(C)c4ccccc34)cc2CC1=O`, the cytotoxicity call is “inactive”. For `C[C@@H]1CN([C@H](C)CO)C(=O)c2cc(NC(=O)C3CCCCC3)ccc2O[C@H]1CN(C)Cc1ccc(-c2ccccc2)cc1`, the cytotoxicity call was “inactive”. For the compound `Cc1noc(C)c1S(=O)(=O)Nc1ccc2c(c1)C(=O)N([C@@H](C)CO)C[C@@H](C)[C@H](CN(C)S(=O)(=O)c1cn(C)cn1)OCCCC[C@@H](C)O2`, the cytotoxicity call is “inactive”.

As to `C[C@H](CO)N1C[C@H](C)[C@@H](CN(C)Cc2ccc3c(c2)OCO3)Oc2ccc(NS(=O)(=O)c3ccccc3)cc2CC1=O`, the cytotoxicity call is “inactive”. As for `C[C@H](CO)N1C[C@H](C)[C@@H](CN(C)C(=O)Nc2ccc(C(F)(F)F)cc2)OCCCC[C@H](C)Oc2ccc(NS(=O)(=O)c3ccc(F)cc3)cc2C1=O`, the cytotoxicity call was “inactive”. The entry for `C[C@@H]1CN([C@@H](C)CO)C(=O)c2c(c3ccccc3n2C)-c2ccccc2CO[C@@H]1CN(C)C(=O)Nc1ccc(F)cc1` is “inactive”; for `COc1cccc(NC(=O)N(C)C[C@@H]2Oc3cc(C#Cc4ccncc4)ccc3S(=O)(=O)N([C@H](C)CO)C[C@@H]2C)c1` it is “active”; for `CS(=O)(=O)N1C[C@H](NC(=O)c2cnccn2)[C@H]2OCCC[C@H]21` it is “inactive”. In the case of `C[C@@H]1CCCCO[C@@H](CN(C)CC2CCCCC2)[C@H](C)CN([C@@H](C)CO)C(=O)c2cc(NC(=O)Nc3ccc(C(F)(F)F)cc3)ccc2O1` it was “active”.

Consider `C[C@H](CO)N1C[C@H](C)[C@@H](CN(C)Cc2ccc(C(F)(F)F)cc2)Oc2ccc(NC(=O)Nc3ccccc3)cc2CC1=O`, for which the cytotoxicity call was “inactive”. The entry for `C[C@H](CO)N1C[C@H](C)[C@H](CN(C)S(=O)(=O)c2ccc(F)cc2)Oc2ccc(NC(=O)Cn3cnnn3)cc2C1=O` is “inactive”; for `Cn1ccc2ccc(CN)cc21` it is “inactive”. The entry for `N[C@H]1CC[C@@H](NC(=O)[C@H]2CCc3ccccc32)CC1` is “inactive”; for `C[C@H](NC(=O)C[C@@H]1C[C@@H]2c3cc(NC(=O)Nc4ccc(C(F)(F)F)cc4)ccc3O[C@@H]2[C@@H](CO)O1)c1ccccc1` it is “active”; for `C[C@@H]1CCCCO[C@H](CN(C)S(=O)(=O)c2ccccc2)[C@H](C)CN([C@H](C)CO)C(=O)c2cc(NS(=O)(=O)c3cn(C)cn3)ccc2O1` it is “inactive”.

Turning to `CCOC(=O)c1cccc(N)c1.CS(=O)(=O)O`, the cytotoxicity call was “inactive”. In the case of `C[C@H](CO)N1C[C@H](C)[C@@H](CN(C)Cc2ccc(Cl)c(Cl)c2)Oc2ccc(NC(=O)Cc3ccccc3)cc2CC1=O` it was “inactive”; in that of `C[C@@H]1CN([C@H](C)CO)C(=O)c2cc(NC(=O)Nc3ccc(C(F)(F)F)cc3)ccc2O[C@@H]1CN(C)Cc1ccc(-c2ccccc2)cc1`, “active”; in that of `Cc1noc(C)c1NC(=O)Nc1ccc2c(c1)C(=O)N([C@@H](C)CO)C[C@H](C)[C@@H](CN(C)S(C)(=O)=O)O2`, “inactive”.

Regarding `Cn1nc(CN2CCCC2=O)c2c1CNC2`, the cytotoxicity call was “inactive”. In the case of `C[C@@H]1CCCCO[C@@H](CN(C)Cc2ccc(C(F)(F)F)cc2)[C@@H](C)CN([C@H](C)CO)C(=O)c2cc(NC(=O)Nc3ccccc3)ccc2O1` it was “inactive”; in that of `CC(=O)NCCCC[C@@H]1NC(=O)[C@@H]2C[C@H](C(=O)NCCCC[N+](C)(C)C)[C@H](c3cccc(OCCO)c3)N2C1=O`, “active”; in that of `COc1ccc(NC(=O)Nc2ccc3c(c2)C(=O)N([C@H](C)CO)C[C@H](C)[C@@H](CN(C)Cc2ccc(-c4ccccc4)cc2)O3)cc1`, “inactive”.

Turning to `NC(=S)Nc1ccncc1`, the cytotoxicity call was “inactive”.

As to `O=C(C[C@@H]1C[C@H]2c3cc(NC(=O)Cc4ccncc4)ccc3O[C@H]2[C@H](CO)O1)NCCN1CCCCC1`, the cytotoxicity call is “inactive”. Turning to `Cc1noc(C)c1S(=O)(=O)N(C)C[C@H]1Oc2ccc(NC(=O)NC3CCCCC3)cc2CC(=O)N([C@H](C)CO)C[C@H]1C`, the cytotoxicity call was “inactive”. For `CO[C@H]1CN(C)C(=O)c2cc(NC(=O)Nc3ccccc3)ccc2OC[C@H](C)N(C(=O)CN(C)C)C[C@H]1C`, the cytotoxicity call was “inactive”.

As for `O=C(Cn1ccc([N+](=O)[O-])n1)N1CCOCC1`, the cytotoxicity call was “inactive”. As to `COc1cccc(-c2cnc3c(c2)C(=O)N([C@H](C)CO)C[C@H](C)[C@H](CN(C)S(=O)(=O)c2cccc(F)c2)O3)c1`, the cytotoxicity call was “inactive”. `O=C1OCCN/C1=C/C(=O)c1ccccc1`: the cytotoxicity call is “active”. For `C[C@H](CO)N1C[C@H](C)[C@H](CN(C)C(=O)Nc2cccc3ccccc23)Oc2ncc(C#Cc3cccc(F)c3)cc2C1=O`, the cytotoxicity call is “inactive”. In the case of `O=c1cc(-c2ccccc2)ss1`, the cytotoxicity call was “inactive”. Consider `C[C@@H]1CCCCO[C@@H](CN(C)C(=O)Nc2ccc(C(F)(F)F)cc2)[C@H](C)CN([C@H](C)CO)C(=O)c2cc(NS(=O)(=O)c3ccc(F)cc3)ccc2O1`, for which the cytotoxicity call was “inactive”. In the case of `C[C@H](CO)N1C[C@H](C)[C@@H](CN(C)C(=O)Nc2cccc3ccccc23)Oc2ccc(NS(=O)(=O)c3ccc(F)cc3)cc2C1=O` it was “inactive”; in that of `CN1C(=O)c2cc(NC(=O)c3ccc(F)cc3)ccc2OC[C@H]2O[C@@H](CC(=O)N3CCOCC3)CC[C@H]21`, “inactive”. As to `C[C@@H]1CCCCO[C@H](CN(C)C(=O)Nc2ccc3c(c2)OCO3)[C@H](C)CN([C@@H](C)CO)C(=O)c2cc(NS(=O)(=O)c3ccc(Cl)cc3)ccc2O1`, the cytotoxicity call was “inactive”.

For the compound `CCS(=O)(=O)Nc1ccc2c(c1)C(=O)N(C)C[C@H](OC)[C@@H](C)CN(Cc1ccccn1)[C@H](C)CO2`, the cytotoxicity call is “inactive”. Turning to `CC(C)=Cc1ccc(C#N)c(=S)[nH]1`, the cytotoxicity call is “inactive”. As to `C[C@@H]1CN([C@@H](C)CO)C(=O)Cc2cc(NC(=O)Nc3ccc(C(F)(F)F)cc3)ccc2O[C@@H]1CN(C)Cc1ccncc1`, the cytotoxicity call was “active”.

Take `NNc1ccc2[nH]c(=O)[nH]c2c1`: the cytotoxicity call was “inactive”. In the case of `NCC[C@@H]1CC[C@@H](NC(=O)C2CC2)[C@H](CO)O1`, the cytotoxicity call is “inactive”. Turning to `c1ccc(CN(CC2=NCCN2)c2ccccc2)cc1`, the cytotoxicity call was “inactive”. In the case of `C[C@@H]1CCCCO[C@@H](CN(C)S(=O)(=O)c2ccccc2)[C@H](C)CN([C@@H](C)CO)C(=O)c2cc(NS(=O)(=O)c3ccc(Cl)cc3)ccc2O1`, the cytotoxicity call is “inactive”. The entry for `CN(C)C1CCN(C(=O)c2cnc(-c3noc4cc(-c5cccc(C(F)(F)F)c5)ccc34)s2)CC1` is “active”.

Source of the values: the antibiotic and cytotoxicity screens of Wong et al. (2023).
